Most compounds without a hit are left out; they make up all but 31% or so of the library.
CYP2C9 inh = blockers of cytochrome P450 2C9 activity – biochemical, luminescence, ADME assay, primary screen. AID 777, 2007. 96,000 tested, 20% active. inhibition, % at 5 µM. CYP2C9 Supersomes, luciferin-H conversion. P11712;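 active = blocking of liver enzyme CYP2C9 beyond about 50% at 5 µM, limit read from the data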
CYP2C19 inhib = blockers of cytochrome P450 2C19 activity – biochemical, luminescence, ADME assay, primary screen. inhibition, % at 5 µM. CYP2C19 Supersomes, luciferin-H EGE luminescence, 30 min. 96,000 tested, 21% active;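 active = CYP2C19 inhibition above a set limit at 5 µM in the primary screen, cut at about 50% in these data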
CYP2C19 activ = human CYP2C19 activators, primary screen, biochemical, luminescence | Cytochrome P450 2C19 (Homo sapiens), P33261 | recombinant CYP2C19, luciferin-H EGE luminescence; hits give high values; 0 = fully inhibited enzyme, 1 = untreated enzyme | activation factor at 5 µM | 96,000 tested, under 10 active;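 active = activation factor of at least 2 at 5 µM in the primary screen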
PLAP activator = PLAP enzyme activators, biochemical, luminescence, HTS; Alkaline phosphatase, placental type (Homo sapiens), P05187; purified PLAP enzyme, luminescent substrate read-out; hits give high values; activation fold at 20 µM; 96,000 tested, 1.2% active; AID 696, 2007; in the data active = activation fold above about 2
Target sequence (P05187 whole entry, looked up): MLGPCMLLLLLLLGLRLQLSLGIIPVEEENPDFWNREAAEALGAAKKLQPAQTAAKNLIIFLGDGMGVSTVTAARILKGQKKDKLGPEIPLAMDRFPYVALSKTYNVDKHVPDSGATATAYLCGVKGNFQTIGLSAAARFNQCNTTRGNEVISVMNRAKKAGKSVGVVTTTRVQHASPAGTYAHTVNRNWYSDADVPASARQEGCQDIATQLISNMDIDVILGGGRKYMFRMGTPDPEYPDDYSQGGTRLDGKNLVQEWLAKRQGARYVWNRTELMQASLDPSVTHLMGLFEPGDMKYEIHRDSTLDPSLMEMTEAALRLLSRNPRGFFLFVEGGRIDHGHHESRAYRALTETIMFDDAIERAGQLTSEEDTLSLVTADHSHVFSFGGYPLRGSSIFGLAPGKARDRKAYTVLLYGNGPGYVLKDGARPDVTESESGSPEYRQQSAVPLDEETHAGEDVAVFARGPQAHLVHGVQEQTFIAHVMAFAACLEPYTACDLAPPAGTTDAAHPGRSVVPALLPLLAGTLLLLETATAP
CYP2C9 activ = human CYP2C9 activators, primary screen, biochemical, luminescence. Cytochrome P450 2C9 (Homo sapiens), P11712. 96,000 tested, 1.4% active. AID 1024, 2008. activation factor at 5 µM. recombinant CYP2C9, luciferin-H conversion; hits give high values; factor 1 = untreated enzyme, 0 = blocked;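 active = activation factor of 2 or more for CYP2C9 at a 5 µM dose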
Large screens that a line does not name were inactive.

COc1cccc(C2/C(=C(\O)c3ccc(OC)c(OC)c3)C(=O)C(=O)N2c2cc(C)on2)c1 (stereo not drawn)	none
CC1(C)CC(=O)C=C(NCCN2CCN(C(=O)Nc3ccc(Cl)c(Cl)c3)CC2)C1	CYP2C19 inhib 66.4
Cc1nc(SCC(=O)c2ccc(Cl)cc2)c([N+](=O)[O-])[nH]1	CYP2C19 inhib 53
Nc1c(N)c2ccccc2oc1=O	none
Brc1ccc(CSc2nnc(-c3ccccn3)n2Cc2ccco2)cc1	CYP2C9 inh 87
CCOc1ccc(C(=O)Cc2ccc3oc(C(=O)O)cc3c2)c(O)c1	none
COc1ccccc1NC(=O)c1ccc(-n2cccn2)nc1	CYP2C9 activ 2
CCCC(=O)N1CC(=O)Nc2ccc(F)cc2C1c1ccccc1 (stereo not drawn)	none
O=C(O)COc1ccc(S(=O)(=O)c2ccc(OCC(=O)O)cc2)cc1	none
CN(C)CCCNC(=O)CCC1CCCCC1	none
Cc1ccc(C(=O)CSc2nc3ccccc3o2)cc1	none
CSc1cc(/C=N/O)c(SC)s1	CYP2C19 inhib 65.6
CCOC(=O)Cc1csc(SCC(=O)/C(C#N)=C(\C)N)n1	CYP2C19 inhib 95
COc1ccc(-c2oc(/N=C/N3CCOCC3)c(C#N)c2-c2ccc(OC)cc2)cc1	CYP2C9 inh 90, CYP2C19 inhib 64
c1ccc(-c2nnc(SCc3nnc(-c4cccs4)o3)o2)cc1	none
CCCc1[nH][nH]c(=O)c1C(c1ccc(Br)cc1)C(C#N)C#N (stereo not drawn)	CYP2C9 inh 61
Cc1ccc(Cn2c(CN3CC(C)OC(C)C3)nc3c2c(=O)[nH]c(=O)n3C)cc1 (stereo not drawn)	none
CCOc1ccc(C2N(c3ccc(F)cc3)C(=O)C3CCCN32)cc1OC (stereo not drawn)	CYP2C19 inhib 66
Cc1cc(C)n(-c2nc3c(c(=O)[nH]c(=O)n3C)n2CC(O)COc2ccccc2C)n1 (stereo not drawn)	CYP2C19 inhib 74
COc1cc(NC(=O)c2cccs2)c(C(=O)OCC(=O)NCc2ccccc2)cc1OC	none
COc1cc2c(C(=O)O)c(C)n(CC(C)C)c2c2ccccc12	none
CCOC(=O)CSc1nc(C(C)(C)C)cc(C(F)(F)F)c1C#N	none
C=CCOC(=O)C1=C(C)OC(N)=C(C#N)C1c1ccc2c(c1)OCO2 (stereo not drawn)	CYP2C9 inh 98, CYP2C19 inhib 100
Cn1c(=O)c(=O)n(C)c2cc(S(=O)(=O)N3CCc4ccccc43)ccc21	CYP2C9 inh 54.3
COc1ccc(N2CCN(S(=O)(=O)c3cccc(C(F)(F)F)c3)CC2)cc1	CYP2C19 inhib 61.1
COn1c(SC(C)C)nc2ccccc2c1=O	none
COC(=O)C(CC(C)C)NC(=O)C(N)Cc1ccccc1 (stereo not drawn)	none
Cc1ccc(S(=O)(=O)N2CCN(C(=O)C3Cc4ccccc4CN3C(=O)c3ccco3)CC2)cc1 (stereo not drawn)	none
O=C(c1ccccc1C(=O)N1CCN(c2ccccc2)CC1)N1CCN(c2ccccc2)CC1	CYP2C9 inh 70.4
Cc1cccc(-n2nnnc2SCC(=O)c2cc(C)n(CC3CCCO3)c2C)c1 (stereo not drawn)	CYP2C19 inhib 90
CCOC(=O)c1ccc(N2C(=O)CC(N3CCOCC3)C2=O)cc1 (stereo not drawn)	none
CCCCCC(=O)Nc1ccc(N2CCN(C(=O)c3ccccc3)CC2)cc1	CYP2C9 inh 54
COc1ccc(CCn2c(N)c(C#N)c3nc4ccccc4nc32)cc1OC	CYP2C19 inhib 98
COc1ccc2[nH]c(=O)c(CN(CCO)C(=O)c3ccccc3F)cc2c1	none
CCN(CC)C(=O)CSc1nnc([C@@H](N)Cc2ccccc2)o1	none
CS(=O)(=O)N(Cc1cc2ccccc2[nH]c1=O)C1CCCCC1	none
CC(C)Cc1cc(C(=O)N2CCN(c3ccc(F)cc3)CC2)no1	CYP2C9 inh 65.0, CYP2C19 inhib 75.8
O=C(NNS(=O)(=O)c1ccccc1[N+](=O)[O-])c1ccc(O)cc1	CYP2C9 inh 68
C=COC(=O)CSc1nc(-c2cccs2)ccc1C#N	none
CN(C(=O)/C(N=Nc1cccc(C(F)(F)F)c1)=C(\O)C(F)(F)F)c1ccccc1	CYP2C9 inh 80, CYP2C19 inhib 82
Cc1cc(C)cc(N(CC(=O)NCC2CCCO2)C(=O)CCC(=O)Nc2cc(C)on2)c1 (stereo not drawn)	none
COc1cc(/C=C(\C#N)c2nc3ccccc3[nH]2)ccc1Oc1ccc([N+](=O)[O-])cn1	none
CCOC(=O)CN1NC2(CCCCC2)NC1=S	none
CCc1nnc(NC(=O)c2c(C)nn(-c3ccccc3)c2Cl)s1	none
CCOc1cc(C(=O)NCc2ccncc2)cc(OCC)c1OCC	CYP2C9 inh 92, CYP2C19 inhib 84
COc1ccc(C(c2nnnn2Cc2ccccc2)N2CCN(c3ccccc3)CC2)cc1 (stereo not drawn)	CYP2C9 inh 86.1, CYP2C19 inhib 90.7
O=C(Nc1ccc2c(c1)OCO2)C1(S(=O)(=O)c2ccc(Cl)cc2)CC1	CYP2C9 inh 84.7
CCOC(=O)Cc1csc(SCc2nc3ccccc3c(=O)[nH]2)n1	CYP2C9 inh 73
Cn1c(SCCCC(=O)c2ccccc2)nnc1-c1ccncc1	CYP2C9 inh 54.0, CYP2C19 inhib 67.9
C=CCN(C(=O)CNC(=O)c1ccco1)C(C(=O)NC1CCCCC1)c1ccc(OC)cc1OC (stereo not drawn)	none
C=CCOc1nc2c(c(=O)n(C)c(=O)n2C)n1Cc1c(Cl)cccc1Cl	CYP2C19 inhib 62.2
CCOc1ccc(C(CCc2ccccc2)NC(=O)c2ccccc2F)cc1OCC (stereo not drawn)	CYP2C9 inh 78, CYP2C19 inhib 77
OCC#Cc1cnc2ccccc2c1	none
COc1ccc(C2SCC(=O)N2CC23CC4CC(CC(C4)C2)C3)cc1 (stereo not drawn)	none
O=S(=O)(NCc1ccccc1)c1ccc(S(=O)(=O)N2CCCCC2)cc1	none
Cc1ccc(S(=O)(=O)N(C(=O)c2ccncc2)c2ccc(OC(=O)c3ccncc3)c3ccccc23)c(C)c1	CYP2C9 inh 99, CYP2C19 inhib 97
Cc1cc(C)c(NC(=O)c2ccc(CN3CCc4ccccc4C3)cc2)c(C)c1	PLAP activator 2.3
O=C(Nc1cccc(Cl)c1)C1CCCN(S(=O)(=O)c2cnc[nH]2)C1 (stereo not drawn)	CYP2C9 inh 96, CYP2C19 inhib 95
CC(NC(=O)c1ccc(CS(=O)(=O)c2cccc(C(F)(F)F)c2)o1)c1ccc2c(c1)OCCO2 (stereo not drawn)	CYP2C9 inh 62, CYP2C19 inhib 64
O=C(CCc1nc(-c2ccccc2)c(-c2ccccc2)o1)OCc1ccc(Br)cc1	CYP2C9 inh 81, CYP2C19 inhib 58
CCOc1cc(C(=O)Nc2cc(=O)n(C)c(=O)n2C)cc(OCC)c1OCC	none
CCCCC(=O)Nc1ccc(C(=O)OC2CCCCC2)cc1	CYP2C9 inh 91, CYP2C19 inhib 74
CCOC(=O)C1CCN(c2ncnc3c2oc2ccc(Cl)cc23)CC1	CYP2C9 inh 53, CYP2C19 inhib 80
CCc1cc(-c2n[nH]c(=S)n2Cc2ccccc2)cs1	CYP2C19 inhib 51.3
CCN1C(=O)c2ccccc2S(=O)c2ccc(C(=O)NC3CC3)cc21 (stereo not drawn)	none

Screening data as filed in PubChem.
